These results are taken from PubChem BioAssay (Tox21).

SMILES strings stand for the structures. Inconclusive results are not listed. A call without a number means that no potency is given here. More than one record can exist for a structure, and the calls need not agree. The source made the active and inactive calls. Calls come from the whole dose curve; as a rule, active = well fitted cell-killing curve with a large enough effect in the repeat runs; inconclusive = weak or mixed curves, or effect the other way; inactive = flat fitted curve, though single readings scatter.
Potency is the fitted concentration of half-maximal effect.

The nature of the experiment: Caspase-3/7 induction in HepG2 cells by small molecules, qHTS cell viability counter screen (AID 1346981). Note: nearly all actives have a fitted effect of over 30% in size. The settings on record: CellTiter-Fluor fluorescence, 17 h; series mostly up to 92.4 µM; activity change, negative = cytotoxicity: at the top concentration. The source says: U.S. Tox21 Program National Center for Advancing Translational Sciences [NCATS] NIH Chemical Genomics Center [NCGC] U.S. Environmental Protection Agency [EPA] National Institutes of Environmental Health Sciences [NIEHS] National Toxicology Program [NTP] U.S. Food and Drug Administration [FDA] Tox21 Assay Overview: Apoptosis is a process of programmed cell death and plays a central role in the development of multicellular organisms. It is a highly regulated process and induces cell death by activating caspases, which are the members of cysteine aspartic acid-specific protease (caspase) family. Caspases involved in apoptosis are classified by their mechanism of action as initiator caspases (caspase-2, -8, -9 and -10) and executioner caspases (caspase-3, -6, and -7). Inhibition of apoptosis results in number of cancers, autoimmune diseases, inflammatory diseases and viral infection. To identify small molecule compounds that induce apoptosis, a homogeneous, luminescent Caspase-Glo 3/7 assay was used. Wild type HepG2 cells were used to screen Tox21 libraries for identifying caspase-3/7 activity inducers. Also cytotoxicity of the compounds was tested in parallel by measuring the cell viability using CellTiter-Fluor assay system in the same wells.
Tox21 Assay Protocol Summary: HepG2 cells were dispensed at 2,000 per well in 5uL of culture medium into white solid bottom 1536-well plates (Corning Life Sciences, Corning, NY) using a Multidrop Combi (Thermo Scientific, Waltham, MA) dispenser. The assay plates were incubated at 37 C and 5% CO2 for 5hr, and then 23nL of compounds dissolved in DMSO and positive control were transferred using a Pintool station ([…], San Diego, CA). The assay plates were incubated at 37C and 5% CO2 for 17hr. For cytotoxicity read, after 16hr incubation at 37C, 1uL CellTiter-Fluor reagent (Promega Corporation, Madison, WI) was added to each well of the assay plates using Flying Reagent Dispenser (FRD, Aurora Discovery, San Diego, CA). After 1hr incubation at 37C and 5% CO2, the fluorescence signal was quantified using a ViewLux plate reader (PerkinElmer, Shelton, CT).
As for `O=[N+]([O-])c1ccc(Cl)c(Cl)c1`, the Potency entry is “inactive”.
As to `CNC(=O)O/N=C/C(C)(C)SC`, the Potency entry was “inactive”.
On the same count and under the same terms, in the case of `CCCCC(CC)C(=O)Cl` (stereo not given) it was “inactive”; in that of `CCNc1nc(Cl)nc(NC(C)C)n1`, “inactive”.
Take `Cc1cccc(C)c1N`: the “activity change, negative = cytotoxicity” value was 1.25% (inactive).
`Sc1ccccc1`: the Potency result is “inactive”.
Regarding `C=CC(=O)OCC(CC)CCCC` (stereo not given), the “activity change, negative = cytotoxicity” value was 2.98% (inactive).
For `COC(C)(C)CCCC(C)C/C=C/C(C)=C/C(=O)OC(C)C` (stereo not given), the Potency result was “inactive”.
With `Nc1cccc(Cl)c1`, the “activity change, negative = cytotoxicity” value was -13.5% (inactive).
Take `COP(=S)(OC)SCN1C(=O)c2ccccc2C1=O`: the Potency entry was “inactive”.
For the compound `CC(C)CCCCCCOC(=O)c1ccccc1C(=O)OCCCCCCC(C)C`, the Potency result is “inactive”.
Still for that read-out and setting: in the case of `CN(C)NC(=O)CCC(=O)O` it was “inactive”.
Regarding `O=[N+]([O-])c1cc([As](=O)(O)O)ccc1O`, the “activity change, negative = cytotoxicity” value was -7.43% [at 42.5 µM] (inactive).
As to `Nc1ncc([N+](=O)[O-])s1`, the Potency is 54.9 µM (active) and inactive.
Same read-out and setting: in the case of `CNC(=O)O/N=C/C(C)(C)S(C)(=O)=O` it was “inactive”.
On the same count and under the same terms, the same measure for `CC[N+](=O)[O-]`: “inactive”.
Still for that read-out and setting: in the case of `CCSC(=O)N1CCCCCC1` it was “inactive”; in that of `ClC(Cl)c1ccccc1`, “inactive”.
Take `O=C(O)Cc1ccccc1`: the “activity change, negative = cytotoxicity” value is 0.434% (inactive).
Consider `C[C@]12CC[C@H](O)CC1=CC[C@@H]1[C@@H]2CC[C@]2(C)C(=O)CC[C@@H]12`, for which the Potency entry was “inactive”.
On to `CNCC(O)c1ccc(O)cc1` (stereo not given), for which the Potency result was “inactive”.
For the compound `O=C(O)C1C(C(=O)O)C2(Cl)C(Cl)=C(Cl)C1(Cl)C2(Cl)Cl` (stereo not given), the Potency result was “inactive”.
Regarding `O=C(O)C(Br)Br`, the Potency result was “inactive”.
Still for that read-out and setting: the same measure for `Cc1ccccc1N`: “inactive”; for `OCCCCO`: “inactive”; for `CC12CC1(C)C(=O)N(c1cc(Cl)cc(Cl)c1)C2=O` (stereo not given): “inactive”.
For `COc1nc(NC(C)C)nc(NC(C)C)n1`, the Potency entry was “inactive”.
Same read-out and setting: in the case of `C[C@H]1C(=O)O[C@@H]2CCN3CC=C(COC(=O)[C@](C)(O)[C@]1(C)O)[C@H]23` it was “inactive”.
For the compound `Oc1c(Br)cc(Br)cc1Br`, the Potency entry was “inactive”.
Turning to `Cc1ccc(N)cc1`, the Potency entry is “inactive”.
Take `CNc1cnn(-c2cccc(C(F)(F)F)c2)c(=O)c1Cl`: the Potency entry is “inactive”.
Take `C=CC(=O)OCCCCCC(C)C`: the Potency result was “inactive”.
On the same count and under the same terms, the same measure for `CCOP(=S)(OCC)Oc1ccc([N+](=O)[O-])cc1`: “inactive”.
For the compound `Cc1cc(Cl)ccc1OC(C)C(=O)O` (stereo not given), the “activity change, negative = cytotoxicity” value was 8.43% (inactive).
On to `ClCCOCCCl`, for which the Potency entry was “inactive”.
For `Oc1ccc(Cl)cc1`, the Potency result is “inactive”.
Consider `CC(=O)/C=C/c1ccccc1`, for which the Potency result is “inactive”.
As for `Cc1cccc(C)c1NC(=O)CN1CCCC1=O`, the Potency entry is “inactive”.
On to `C=CCN=C=S`, for which the “activity change, negative = cytotoxicity” value was -1.89% (inactive).
Consider `Cl/C=C/Cl`, for which the Potency entry is “inactive”.
